For 15 compounds, growth results are on record in PubChem BioAssay (NCI).

SMILES strings stand for the structures. This is part of a sample that, as a whole, favours compounds with a hit. Of some 83,000 tested, about 20% had one in any assay.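 Each cell line was grown in a 96-well plate and treated with one concentration of compound for 48 hours. Values below 10 were considered active.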 Calls of active or inactive are those of the source.

In this experiment the test system is MDA-MB-435 melanoma. The experiment is described as follows: NCI-60 one-dose screen, 48 h (100 = growth as untreated, 0 = no growth, -100 = all killed). Particulars: 10 µM.
Consider `CC(C)(C)c1ccc(S(=O)(=O)Oc2ccc(NC(=O)C3CCCCC3)cc2)cc1`, for which the growth is 59.6% (inactive). For the compound `OCCn1cccn1`, the growth was 102% (inactive). For `O=C(/C=C/C=C/c1c(C2CC2)nc2ccccc2c1-c1ccc(F)cc1)c1cccs1`, the growth is 2.03% (active). As for `NS(=O)(=O)c1ccc(N2N=C(c3ccccc3)CCC2=O)cc1`, the growth is 97.3% (inactive). For `COc1cc(C2C(C#N)=C(N)Oc3cc(O)ccc32)cc(OC)c1OC` (stereo not given), the growth was -44.9% (active). On to `CC(C)N(CCOc1ccc(-c2nc3sccn3c2-c2ccnc(S(C)(=O)=O)n2)cc1)C(C)C`, for which the growth was 92.6% (inactive). Take `CCCCCCCCCCCCCCCCCC[n+]1ccc2c(C)c3c(c(C)c2c1)c1cc(O)ccc1n3CC`: the growth was -53.4% (active). Take `CC(C)c1cc(N=O)cc(C(C)C)c1O`: the growth is 109% (inactive). With `NS(=O)(=O)Oc1ccc2c(ccn2C(=O)C23CC4CC(CC(C4)C2)C3)c1`, the growth was 106% (inactive). With `COc1cc(-c2nn(-c3cccc(NC(=O)NCCNC(=O)c4ccccc4)c3)cc2-c2ccncc2)ccc1Cl`, the growth is 2.69% (active). Regarding `CCOC(=O)N/N=C/c1ccc(OC)c(OC)c1`, the growth was 106% (inactive). The figure for `CC(C)Cc1ccc([C@H](C)C(=O)O)cc1` is 103% (inactive). With `CCc1ccc(C2=NN(c3ccc(S(C)(=O)=O)cc3)C(=O)CC2)cc1`, the growth was -24.3% (active).

As for `CN1CCc2c(sc3nc4n(-c5ccc(Cl)cc5)c(=O)[nH]n4c(=O)c23)C1`, the growth was 103% (inactive).

Take `CC(C)(C)OC(=O)N1CCc2c(sc3ncnc(N/N=C/c4cccc5ccccc45)c23)C1`: the growth is -11.7% (active).
